# Bioassay records: PubChem BioAssay, National Center for Advancing Translational Sciences (NCATS)
# MCF10A rerep = A quantitative high throughput screen for small molecules that induce DNA re-replication in MCF 10a normal breast cells. MCF 10A DNA re-replication, Hoechst nuclear intensity, 48 h. Potency, µM (doses to about 46.1 µM), inactives show at the top dose activity, positive = re-replication, actives largely listed as activators. 350,000 compounds, 2.9% hits; note: % of control where 0% means no effect; nearly all actives have a fitted effect of over 50% in size
# 12-LOX inh = Primary qHTS assay for inhibitors of human arachidonate 12S-lipoxygenase (ALOX12): Round 2. 580,000 compounds, 1.1% hits. Potency, µM (highest dose often 108 µM), inactives show top-dose activity change, negative = inhibition, actives largely listed as inhibitors. Polyunsaturated fatty acid lipoxygenase ALOX12 (Homo sapiens), P18054. AID 1671190, 2021. purified 12hLO, xylenol orange hydroperoxide absorbance; note: % is set by controls: 0 for no effect and ±100 for the full control effect
# Target sequence (P18054 whole entry, looked up): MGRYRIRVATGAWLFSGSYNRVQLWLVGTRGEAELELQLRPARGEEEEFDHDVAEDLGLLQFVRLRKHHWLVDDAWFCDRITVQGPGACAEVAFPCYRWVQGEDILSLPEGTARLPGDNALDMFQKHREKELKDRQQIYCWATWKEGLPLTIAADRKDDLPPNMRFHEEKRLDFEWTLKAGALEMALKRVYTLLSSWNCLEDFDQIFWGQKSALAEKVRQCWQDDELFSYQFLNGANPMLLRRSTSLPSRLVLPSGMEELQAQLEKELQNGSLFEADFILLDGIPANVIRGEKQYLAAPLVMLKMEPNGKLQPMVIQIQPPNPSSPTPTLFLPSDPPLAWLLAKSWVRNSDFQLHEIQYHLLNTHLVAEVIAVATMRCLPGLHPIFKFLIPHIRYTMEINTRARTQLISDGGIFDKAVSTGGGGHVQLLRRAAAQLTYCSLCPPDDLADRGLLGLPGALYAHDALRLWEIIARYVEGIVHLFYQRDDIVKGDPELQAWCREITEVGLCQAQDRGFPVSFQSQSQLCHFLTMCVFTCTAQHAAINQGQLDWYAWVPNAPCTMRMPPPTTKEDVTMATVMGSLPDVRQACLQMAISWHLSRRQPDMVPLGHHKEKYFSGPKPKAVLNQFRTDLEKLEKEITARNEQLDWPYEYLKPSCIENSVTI
#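 Hydroperoxide product was detected by ferrous iron/xylenol orange as the 573 to 405 nm absorbance ratio. Arachidonic acid at 40 uM (final) was turned over for 30 min at room temperature by 150 nM human 12hLO, pH 7.0 Hepes buffer, after 15 min compound preincubation.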
# PINK1 expr mod = A Quantitative High throughput Screen to Identify Chemical Modulators of PINK1 Expression | PINK1 immunofluorescence, high-content cytometry, 24 h | Potency, µM (doses to about 76.6 µM), for the others: at the highest dose activation (PINK1 increase), most hits filed as activators | AID 624263, 2012 | 410,000 compounds, 0.2% hits; active = well fitted activation curve with a large enough effect; inconclusive = small, poorly fitted or top-dose-only effect; cell line not stated here; note: % of control where 0% means no effect; nearly all actives have a fitted effect of over 65% in size
#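 A stable cell line was treated with compounds at 5 concentrations for 24 hours, with CCCP as control. PINK1 levels and mitochondrial localization were measured by immunofluorescence with mitochondrial, cell and nuclear markers after fixation, read by laser-scanning cytometry.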
# SW480 rereplic = A quantitative high throughput screen for small molecules that induce DNA re-replication in SW480 colon adenocarcinoma cells; AID 624297, 2012; Potency, µM (doses to about 46.1 µM), without a hit: at the top dose re-replication activation, actives largely listed as activators; 340,000 compounds, 1.8% hits; SW480 DNA re-replication, Hoechst DNA content imaging, 48 h; note: % of control where 0% means no effect; nearly all actives have a fitted effect of over 55% in size
#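 Readout is total intensity of Hoechst-stained nuclei, excited at 405 nm and collected at 500-530 nm. Compound treatment lasted 48 hr at 37 C in 5% CO2 before staining.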
# KB-3-1 cytotox = qHTS assay for MDR1-selective chemotherapeutics: Primary screen using the parental adenocarcinoma cell KB-3-1; KB-3-1 viability, CellTiter-Glo ATP luminescence, 72 h; Potency, µM (titrated, usually from 46.1 µM), usual class: cytotoxic; AID 1347075, 2019; 400,000 compounds, 1.4% hits; note: % is set by controls: 0 for no effect and ±100 for the full control effect; nearly all actives have a fitted effect of over 60% in size
#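 Parental KB-3-1 viability, qHTS format: 72 h compound exposure, 37 °C; CellTiter-Glo; media-only wells and DMSO plates as controls; concentration-effect fits on corrected data.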
# KB-V1 MDR tox = qHTS assay for MDR1-selective chemotherapeutics: Primary screen using the drug-selected MDR subline cells KB-V1 | KB-V1 MDR cells viability, CellTiter-Glo, 72 h | Potency, µM (highest dose often 46.1 µM), actives largely listed as cytotoxic | 400,000 compounds, 3.4% hits; note: % is set by controls: 0 for no effect and ±100 for the full control effect; nearly all actives have a fitted effect of over 60% in size
#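 In this primary screen, KB-V1 cells overexpressing P-gp are incubated with library compounds (lowest to highest concentration) for 72 h at 37 degrees C before a luminescent ATP viability read.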
# * hit, by the source's call; i = inactive; ? = inconclusive; . = no result shown; [ ] = dose if it differs, or a comment. An excerpt weighted towards active compounds, which were near 5.8% of everything screened. Unless noted, calls come from the whole dose curve; as a rule, active = well fitted curve in the direction sought with a large enough effect; inconclusive = small, poorly fitted or top-dose-only effect, or another doubt; inactive = no such curve, though single readings can be large; an effect the other way counts as inactive or inconclusive. Potency is the fitted concentration of half-maximal effect.
SMILES,MCF10A rerep,12-LOX inh,PINK1 expr mod,SW480 rereplic,KB-3-1 cytotox,KB-V1 MDR tox
Clc1ccc(/C=C/c2nc3ccccc3[nH]2)c(Cl)c1,16.4µM*,-29.1%,?,?,i,?
CC(C)CC(=O)c1c[nH]c(C(=O)NCCCn2ccnc2)c1,13.4%,-11.5%,-0.5%,-4.0%,i,i
O=C(NCCCN1CCN(CCCNC(=O)c2ccc(F)cc2)CC1)c1ccc(F)cc1,-2.9%,29.9%,-1.6%,-4.9%,i,i
COc1ccc(CNC(=O)c2cc3c(=O)n4cccc(C)c4nc3n(CC3CCCO3)c2=N)cc1 (stereo unspecified),8.2µM*,-5.0%,3.1%,4.11µM*,i,i
CCc1nnc(NC(=O)CN2CCN(Cc3ccc(C)cc3)CC2)s1,0.92µM*,0.0%,3.0%,?,i,i
N#Cc1sc2nc(-c3ccccc3)cc(-c3ccco3)c2c1N,?,?,0.4%,?,i,i
OC(COc1c(F)cc(Br)cc1F)CN1CCOCC1 (stereo unspecified),-18.8%,-8.4%,-0.7%,-4.4%,i,i
CC(=O)c1ccc(NC(=S)NC(C)c2ccc(Cl)cc2Cl)cc1 (stereo unspecified),?,?,?,-4.0%,i,18.4µM*
N#Cc1c(N)n(-c2ccc(N)cc2)c2nc3ccccc3nc12,-3.5%,14.9%,0.6%,-94.5%,i,i
Cc1ccc(NCc2ccc(O)c3ncccc23)cc1,5.1%,3.98µM*,-0.7%,?,i,i
Cc1ccc(-n2ncc3c(SCc4cccnc4)ncnc32)c(C)c1,10.7%,14.9%,4.1%,2.3%,i,5.8µM*
C/C(=N\NC(=S)NCc1ccccc1)c1ccccc1,5.4%,39.8µM*,3.0%,13.7%,i,i
CCOC(=O)N1CCN(c2ncc3c(n2)CC(c2ccccc2O)CC3=O)CC1 (stereo unspecified),.,-0.7%,-0.4%,.,?,18.4µM*
CC(=O)N1CCN(c2ccc(NCc3ccc(-c4cccc(Cl)c4)o3)cc2)CC1,20.6µM*,.,7.8%,?,i,i
CSc1cccc(CN2CCC(CO)(Cc3cccc(C(F)(F)F)c3)CC2)c1,?,?,-1.4%,21.2%,i,?
COc1ccc(-c2cc(C(=O)Nc3ccc(C(N)=O)cc3)c3ccccc3n2)cc1OC,?,?,6.0%,18.4µM*,?,i
CN(C)C(CNC(=O)CC1C=CCC1)c1cccs1 (stereo unspecified),.,22.9%,.,.,.,.
C=C(C)COc1ccc2c(CC)cc(=O)oc2c1C,11.9%,1.2%,-1.2%,-3.7%,?,20.6µM*
O=C(N[C@@H]1C/C=C\C[C@@H](CC(=O)N(CCO)Cc2ccccc2)C(=O)NCCOC1=O)OCC1c2ccccc2-c2ccccc21,14.9%,.,0.1%,-1.5%,i,i
COc1ccc(S(=O)(=O)N2CCCCCC2)cc1C(=O)N(C)Cc1ccc(F)cc1,-9.5%,-1.9%,-1.4%,-57.0%,i,i
CC(C)[C@@H]1CC[C@@H](C)C[C@H]1OC(=O)C[n+]1cc(-c2ccc(Cl)cc2)n2c1CCCCC2,?,?,?,?,?,i
CC(OC(=O)c1ccc(CS(C)(=O)=O)cc1)C(=O)c1ccc(Cl)cc1 (stereo unspecified),.,19.3%,.,.,.,.
COCc1ccc(C(=O)OCc2cc3ccccc3o2)cc1,.,-4.0%,.,.,.,.
CC1=CC(C)(C)N(C(=O)CSc2nnc(-c3ccc(C)cc3)o2)c2ccc(C)cc21,?,-1.4%,3.5%,16.4%,?,8.2µM*
Cc1ccc2nc(SC(C(=O)Nc3ccc(F)cc3)c3ccccc3)[nH]c2c1 (stereo unspecified),?,?,4.1%,?,?,?
SMILES,MCF10A rerep,12-LOX inh,PINK1 expr mod,SW480 rereplic,KB-3-1 cytotox,KB-V1 MDR tox
COc1cccc(C2=Nn3c(nnc3-c3ccccc3O)SC2)c1,16.1%,0.0%,16.7%,7.0%,i,i
COc1ccccc1-n1cnc2cc(NCc3ccccc3O)ccc21,?,-10.3%,3.0%,?,?,?
O=C(COc1ccccc1)NC(=S)Nc1ccc2c3c(cccc13)CC2,?,-1.1%,0.7%,-1.7%,i,i
CCCCn1c(C)nc2cc(S(=O)(=O)N3CCOCC3)ccc21,-0.2%,-5.6%,3.5%,3.8%,i,i
O=C(Nc1cccnc1)c1ccc(COc2ccccc2Br)o1,20.6µM*,-11.3%,17.3%[38.3 µM],?,16.4µM*,?
C=C(C)CNC(=S)NNC(=O)CCn1c2cc(Cl)ccc2c2ccc(Cl)cc21,?,?,1.1%,6.9%,i,?
COc1ccc(-c2cc(C(=O)N3CCN(c4ccccc4OC)CC3)no2)cc1,?,4.5%,0.1%,17.7%,i,i
CC(C)CCSc1nc(N)c(C#N)cc1C#N,17.3%,-27.3%,-2.3%[38.3 µM],-1.2%,i,20.6µM*
COc1ccc(-c2cc(OC(=O)c3cccc(Br)c3)c3c(C)oc(C)c3c(=O)c2)cc1,.,4.47µM*,.,.,.,.
Cc1ccc(-c2cc(-c3ccccc3)c3c(N)c(S(C)(=O)=O)sc3n2)cc1,?,-13.5%,-2.0%,11.6µM*,?,?
CCOC(=O)C1=C(CC)Nc2ccccc2N=C1NC(=O)c1ccc(OC)c(S(=O)(=O)N2CCCCC2C)c1 (stereo unspecified),3.66µM*,-5.8%,3.2%,8.0%,i,?
N=c1n(CCN2CCCCC2)c2ccccc2n1CC(O)COc1ccc(Cl)cc1Cl (stereo unspecified),.,?,-1.2%,.,.,.
COc1ccc(Nc2nc3ccccc3nc2NS(=O)(=O)c2ccc3c(c2)OCCO3)cc1Cl,.,-1.3%,.,.,.,.
Cc1nc2cc(NC(C)C(=O)Nc3ccc(OC(F)(F)F)cc3)ccc2o1 (stereo unspecified),.,0.0%,.,.,.,.
COc1cccc(C2NC(=S)NC(C)=C2C(=O)c2ccccc2)c1OC (stereo unspecified),?,44.7µM*,5.0%,5.8µM*,1.84µM*,?
COc1cc(OC)c(NC(=O)NCCn2c(C(F)(F)F)nc3ccccc32)cc1Cl,.,7.4%,.,.,.,.
Cc1ccc(Cl)cc1N1CCN(C(CC(C)C)c2nnnn2CC2CCCO2)CC1 (stereo unspecified),2.91µM*,5.9%,8.2%,-3.7%,?,?
CCc1nnc(NC(=O)CCC(=O)NCc2ccc(OC)cc2)s1,2.1%,93.6%,-0.7%,-22.3%,i,i
